LMNA splice mod = modulators of lamin A splicing. Potency, µM (top dose mostly 46.1 µM), for inactives: at the top dose ratio change, negative = inhibition, hits mostly inhibitors. hit rate 0.01% among 200,000. HeLa LMNA splicing GFP/RFP minigene ratio, 48 h; active means well fitted inhibition curve with a large enough effect in the signal ratio, with a control signal flat, not every such curve was filed as active; inconclusive means small, poorly fitted or top-dose-only effect, or effect the other way, or a change in a side signal; the % refers to the signal ratio; further: on the % scale 0 is the no-effect control and ±100 the full control effect
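S3 HeLa stable clones carrying a lamin A-EGFP splicing minigene plus DsRed2 were seeded at 600 cells/well in Opti-MEM with 2% FBS, pin-dosed and incubated 48 h at 37°C. Acumen cytometry (488 nm) gave the GFP/RFP total-intensity ratio.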
HPGD block = inhibitors of human 15-hydroxyprostaglandin dehydrogenase (HPGD); Potency, µM, for the others: at the top dose activity change, negative = inhibition, most hits filed as inhibitors; AID 894; hit rate 4.3% among 150,000; purified HPGD, NADH fluorescence kinetic, PGE2 substrate; P15428; active means well fitted inhibition curve with a large enough effect, not every such curve was filed as active; inconclusive means small, poorly fitted or top-dose-only effect, or another doubt; inactive means no such curve, though single readings can be large or run the other way; further: on the % scale 0 is the no-effect control and ±100 the full control effect
Target sequence (P15428 whole entry, looked up): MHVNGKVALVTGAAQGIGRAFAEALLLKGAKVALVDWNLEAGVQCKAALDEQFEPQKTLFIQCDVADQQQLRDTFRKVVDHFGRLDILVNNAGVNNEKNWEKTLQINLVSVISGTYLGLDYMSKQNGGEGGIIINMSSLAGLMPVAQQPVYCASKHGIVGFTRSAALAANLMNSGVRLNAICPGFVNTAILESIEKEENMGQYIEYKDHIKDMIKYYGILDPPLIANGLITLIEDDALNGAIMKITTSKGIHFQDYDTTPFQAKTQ
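20 nM HPGD preincubated 15 min at room temperature with compound in 50 mM Tris-HCl pH 8, 0.01% Tween 20. Started with 1 mM NAD+ and 30 uM prostaglandin E2; NADH fluorescence (360/450 nm) read 5 times over 30-s intervals, last minus first.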
HTT cytoprotect = Huntington cell model cytoprotection by ATP luminescence | hit rate 0.14% among 230,000 | Potency, µM (top dose mostly 56.4 µM), for the others: cytoprotection (ATP increase), most hits filed as activators | AID 1471 | PC12 HTT-Q103 induced, cytoprotection, ATP luminescence, 40 h; further: % of control where 0% means no effect; nearly all actives have a fitted effect of over 45% in size
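PC12 cells stably carrying ecdysone-inducible Htt exon 1 (Q103)–GFP were induced with 100 nM tebufenozide (final) alongside library compounds in a dose series. Cytoprotection was scored as retained ATP by ATPlite luminescence.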
HttQ103 aggreg = reduces HttQ103-GFP aggregates in PC12 cells. PC12 HttQ103-GFP aggregates, Acumen cytometry, 40 h. Potency, µM (series often up to 46.1 µM), for inactives: top-dose activity change, negative = inhibition, actives largely listed as inhibitors. hit rate 1.1% among 220,000; further: on the % scale 0 is the no-effect control and ±100 the full control effect; nearly all actives have a fitted effect of over 60% in size
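Read-out: GFP aggregate count by laser scanning cytometer (488 nm excitation, 500-530 nm emission, 1–25 µm objects >6 SD above background). Cells: PC12, inducible HTTex1-Q103-GFP, 100 nM tebufenozide; compounds titrated.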
ALDH1A1 block = inhibitors of human aldehyde dehydrogenase 1A1; Purified ALDH1A1, NADH fluorescence, propionaldehyde substrate; P00352; AID 1030; hit rate 7.3% among 220,000; Potency, µM (top dose mostly 75.3 µM), without a hit: top-dose activity, negative = inhibition, actives largely listed as inhibitors; active means well fitted inhibition curve with a large enough effect, not every such curve was filed as active; inconclusive means small, poorly fitted or top-dose-only effect, or another doubt; inactive means no such curve, though single readings can be large or run the other way;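 further: plate controls were no enzyme wells and a reference inhibitor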
Active calls of the source: *; [ ] = another dose, or the depositor's remark. An excerpt weighted towards active compounds, which were near 8.8% of everything screened. Unless noted, the call rests on the fitted dose curve; in most records, active means well fitted curve in the direction sought with a large enough effect; inconclusive means small, poorly fitted or top-dose-only effect, or another doubt; inactive means no such curve, though single readings can be large; an effect the other way counts as inactive or inconclusive. Potency means the concentration at half of the fitted maximal effect.

Screening CCC(C)NC(=O)Cn1c(=O)n(-c2ccc(C)c(C)c2)c(=O)c2c(C)c(C(=O)N(CC)CC)sc21 (configuration not stated) returned LMNA splice mod 8%[46 µM].
Screening CO/N=C/c1ccc(N2CCCC2)c([N+](=O)[O-])c1 returned LMNA splice mod inconclusive, HTT cytoprotect 6%[10 µM], HttQ103 aggreg 0% and ALDH1A1 block inconclusive.
Screening C#CC(=O)N(c1ccc(OC)c(OC)c1)C(C(=O)NC1CCCC1)c1cccs1 (configuration not stated) returned LMNA splice mod -22%, HPGD block -5%, HTT cytoprotect 1%[10 µM], HttQ103 aggreg inconclusive and ALDH1A1 block -2%.
CCOC(=O)CC(C(=O)OCC)P(=O)(c1ccccc1)c1ccccc1 (configuration not stated) was read as LMNA splice mod 4%, HPGD block -3%, HTT cytoprotect -5%, HttQ103 aggreg 23% and ALDH1A1 block 10µM*.
CCOC(=O)c1ccc2c(c1)nc(SCC(=O)N1CCCCC1)n2CC was read as LMNA splice mod 14%, HPGD block 5µM*, HTT cytoprotect -11%[10 µM], HttQ103 aggreg -8% and ALDH1A1 block inconclusive.
For O=C(COc1ccc2ccccc2c1)NC1CC1 the results were LMNA splice mod 18%, HPGD block 32µM*, HTT cytoprotect -24%, HttQ103 aggreg inconclusive and ALDH1A1 block -7%.
`CC1CCN(CCC(=O)N2CCCc3c2c(=O)oc2ccc(O)cc32)CC1` gave LMNA splice mod inconclusive, HPGD block -1%, HTT cytoprotect inconclusive, HttQ103 aggreg 22% and ALDH1A1 block 2.2µM*.
`CCOC(=O)c1sc2nc(NC(=O)C(C)(C)C)sc2c1C` gave LMNA splice mod inconclusive, HPGD block inconclusive, HTT cytoprotect -78%, HttQ103 aggreg 35µM* and ALDH1A1 block inconclusive.
Screening COc1ccccc1N(CC(=O)Nc1cccnc1)S(C)(=O)=O returned LMNA splice mod 10%, HPGD block -6%, HTT cytoprotect -2%[10 µM], HttQ103 aggreg -3% and ALDH1A1 block 10%.
Screening [O-][n+]1ccccc1SSc1cccc[n+]1[O-] returned LMNA splice mod inconclusive, HTT cytoprotect -98% and HttQ103 aggreg 5µM*.
For O=C(NCCC1=CCCCC1)C(=O)NCC1OCCCN1S(=O)(=O)c1ccc(F)cc1 (configuration not stated) the results were LMNA splice mod 16%[46 µM], HTT cytoprotect -18%, HttQ103 aggreg -6% and ALDH1A1 block 22µM*.
Screening CCOc1ccc(N2C(=O)C(=O)/C(=C(/O)c3ccccc3)C2c2ccccc2[N+](=O)[O-])cc1 (configuration not stated) returned HTT cytoprotect 8%[10 µM] and HttQ103 aggreg 14%[9.22 µM].
Cc1noc2ncnc(N3CCN(c4ccc(F)cc4)CC3)c12 was read as HTT cytoprotect -23%, HttQ103 aggreg -22% and ALDH1A1 block 7%.
Cc1ccc(NC(=O)c2ccccc2NS(=O)(=O)c2ccc(Cl)s2)cc1 was read as LMNA splice mod inconclusive, HPGD block -6%, HTT cytoprotect -39%[10 µM], HttQ103 aggreg 3.2µM* and ALDH1A1 block -13%.
`CC(C)Cn1c(N)c(C(=O)COC(=O)c2ccccc2F)c(=O)n(C)c1=O` gave LMNA splice mod inconclusive, HTT cytoprotect 11%[10 µM], HttQ103 aggreg 4% and ALDH1A1 block -15%.
Cc1cc(C(=O)NC(C)CCC(C)C)c2ccccc2n1 (configuration not stated) was read as LMNA splice mod 4%[46 µM], HTT cytoprotect -35%, HttQ103 aggreg -5% and ALDH1A1 block -13%.
`O=C(Oc1cc(-c2ccccc2)no1)c1cccc(C(F)(F)F)c1` gave LMNA splice mod 0%, HPGD block -17%, HTT cytoprotect -8%, HttQ103 aggreg 2% and ALDH1A1 block 7.9µM*.
`CCN1CCS/C1=C/C=C/C1=[N+](CC)CCS1` gave LMNA splice mod inconclusive, HPGD block -19%, HTT cytoprotect -25%[10 µM] and HttQ103 aggreg 0.5µM*.
COCc1[nH]nc2c1C(c1ccc(OC)c(OC)c1)C(C#N)=C(N)O2 (configuration not stated) was read as LMNA splice mod 5%, HPGD block -11%, HTT cytoprotect 17%, HttQ103 aggreg 0% and ALDH1A1 block 1%.
`CCOC(=O)NC(=O)CSc1nnnn1-c1ccccc1` gave LMNA splice mod 8%, HPGD block -2%, HTT cytoprotect -3%, HttQ103 aggreg -9% and ALDH1A1 block inconclusive.
O=c1c2c([nH]c3ccc(Br)cc13)CCCC2 was read as LMNA splice mod 4%, HPGD block -4%, HTT cytoprotect -18%, HttQ103 aggreg -11% and ALDH1A1 block -3%.
Cc1cccn2c(=O)c(/C=C(\C#N)S(=O)(=O)c3ccccc3)c(N3CCN(C)CC3)nc12 was read as LMNA splice mod 1%, HPGD block -17%, HTT cytoprotect 3%, HttQ103 aggreg -13% and ALDH1A1 block 11µM*.
`O=C(COC(=O)Cn1cnc2ccccc21)NCCc1ccc(Cl)cc1` gave LMNA splice mod 3%, HPGD block -9%, HTT cytoprotect 4%, HttQ103 aggreg 8% and ALDH1A1 block 13µM*.
`COc1ccc(CCN2C(=NC(=O)CCC(=O)O)SC3CS(=O)(=O)CC32)cc1OC` (configuration not stated) gave LMNA splice mod 7%, HPGD block -9%, HTT cytoprotect -19%, HttQ103 aggreg 17% and ALDH1A1 block 25µM*.
O=C(CSc1ccc(-c2ccco2)nn1)NC1CCCCC1 was read as HTT cytoprotect -49%, HttQ103 aggreg -6% and ALDH1A1 block 4µM*.
O=C(Oc1ccc(OC(=O)C2CCC2)cc1)C1CCC1 was read as LMNA splice mod 11%, HPGD block -3%, HttQ103 aggreg inconclusive and ALDH1A1 block 2%.
O=C(N/N=C\c1ccc(Br)o1)C1COc2ccccc2O1 (configuration not stated) was read as LMNA splice mod -21%[46 µM], HTT cytoprotect -10%[10 µM], HttQ103 aggreg -13%[9.22 µM] and ALDH1A1 block inconclusive.
Screening COc1ccc2cc(CN(CCc3ccccc3)Cc3nnnn3CC3CCCO3)c(=O)[nH]c2c1 (configuration not stated) returned LMNA splice mod 9%, HPGD block -17%, HTT cytoprotect 4%[10 µM], HttQ103 aggreg -13% and ALDH1A1 block 0.28µM*.
For NC(=O)NC(=O)[C@H]1CCCC[C@@H]1C(=O)O the results were HPGD block -7%, HTT cytoprotect -15%[10 µM] and ALDH1A1 block 4%[13.5 µM].
Screening CSc1ncc(C(=O)Nc2cccc(C)c2C)c(-c2ccccc2)n1 returned LMNA splice mod 7%[46 µM].
Screening CCOc1ccccc1NC(=O)c1sc2nc3n(c(=O)c2c1C)CCCCC3 returned LMNA splice mod -10%[46 µM].
For COc1cc(SC)ccc1C(=O)N1CCCCCC1 the results were LMNA splice mod inconclusive, HPGD block 3.2µM*, HTT cytoprotect 34%[10 µM], HttQ103 aggreg -22% and ALDH1A1 block 6%.

Bioassay records as filed in PubChem.
